# AmpC inh detg: blocks E. coli AmpC beta-lactamase in detergent assay; 0.041% of 370,000 active; Potency, µM (highest dose often 114 µM), for the others: at the highest dose activity change, negative = inhibition, most hits filed as inhibitors; AmpC hydrolysis of nitrocefin, absorbance 480 nm, 0.01% Triton; P00811;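 further: 0% = no-compound wells and -100% = no-enzyme wells; nearly all actives have a fitted effect of over 25% in size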
# Target sequence (P00811 whole entry, looked up): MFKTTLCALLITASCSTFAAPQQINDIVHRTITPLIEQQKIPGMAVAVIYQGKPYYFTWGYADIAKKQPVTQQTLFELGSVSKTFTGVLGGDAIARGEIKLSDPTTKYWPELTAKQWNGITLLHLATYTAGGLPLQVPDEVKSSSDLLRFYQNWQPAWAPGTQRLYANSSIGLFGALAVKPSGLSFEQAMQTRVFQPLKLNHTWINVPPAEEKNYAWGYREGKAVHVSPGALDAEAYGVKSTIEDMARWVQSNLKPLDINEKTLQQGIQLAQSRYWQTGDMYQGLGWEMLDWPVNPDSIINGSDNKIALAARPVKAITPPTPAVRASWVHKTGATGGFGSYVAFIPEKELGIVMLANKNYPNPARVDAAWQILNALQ
#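 20 mM phosphate pH 7.0 + 0.01% (detergent screen) or 0.0001% Triton X-100; 5.3 nM AmpC reagent; cpd preinc 15 min RT; nitrocefin (800 uM stock) to start; A480 q20 s × 4 min; Activity was normalised to no-enzyme and no-compound control wells.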
# Sm TGR block: blocks Schistosoma mansoni thioredoxin glutathione reductase; Q962Y6; purified TGR, DTNB reduction, TNB absorbance 405 nm; Potency, µM (top dose mostly 114 µM), for inactives: at the top dose activity change, negative = inhibition, actives largely listed as inhibitors; 3% of 360,000 active; AID 485364; further: nearly all actives have a fitted effect of over 60% in size
#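 Kinetic colorimetric format: TGR-catalysed, NADPH-driven DTNB reduction monitored via TNB absorbance. Enzyme dispensed at 20 nM; compound exposure 15 min at room temperature before reaction start.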
# AmpC inh no detg: AmpC beta-lactamase inhibition without detergent | Potency, µM (titrated, usually from 57.1 µM), without a hit: at the highest dose activity change, negative = inhibition, usual class: inhibitors | AmpC nitrocefin hydrolysis, absorbance 480 nm, 0.0001% Triton | AID 485341 | 0.52% of 330,000 active | P00811;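 further: plate controls were no compound for no effect and no enzyme for full effect; nearly all actives have a fitted effect of over 20% in size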
#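 AmpC (5.3 nM in the dispensed reagent) in 20 mM phosphate pH 7.0 with 0.01% (detergent screen) or 0.0001% Triton X-100 was preincubated with compounds for 15 min at room temperature. Nitrocefin was then added from an 800 uM solution, and hydrolysis was followed at 480 nm.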
# An asterisk follows results filed as active; ? = inconclusive; . = no result shown. The list is not random: actives were taken first. Their share in the collection is about 3.3%. The call rests on the fitted dose curve; in most records, active means well fitted curve in the direction sought with a large enough effect; inconclusive means small, poorly fitted or top-dose-only effect, or another doubt; inactive means no such curve, though single readings can be large; an effect the other way counts as inactive or inconclusive. Unless noted, on the % scale 0 is the no-effect control and ±100 the full control effect; potency means the concentration at half of the fitted maximal effect.
SMILES,AmpC inh detg,Sm TGR block,AmpC inh no detg
COCCn1nnnc1CN(CCCN1CCOCC1)Cc1cc2c(C)ccc(C)c2[nH]c1=O,-2%,13µM*,48%
COc1ccc(C(=O)N2CCCCCC2)cc1OC1CCN(C(C)=O)CC1,-18%,0%,6%
O=C1C2C3C=CC(CC3)C2C(=O)N1c1ccc(Br)cc1[N+](=O)[O-] (configuration not stated),4%,-11%,-15%
COc1ccc(C(=O)Cn2cc([N+](=O)[O-])nc2C)cc1,0%,-1%,-10%
CCCCCNC(=O)c1ccc(NS(=O)(=O)c2ccc3[nH]c(=O)[nH]c3c2)cc1,7%,25µM*,0%
O=c1c(C(c2ccc(O)cc2)c2c(O)nc3n(c2=O)CCCS3)c(O)nc2n1CCCS2,1%,56µM*,-19%
COc1ccc(CNC(=O)CSc2nnc(C)c3c(C)n(-c4ccccc4)nc23)c(OC)c1,27%,2%,.
O=C(Nc1c(Cl)cccc1Cl)c1cc(-c2cccc(O)c2)on1,18%,17%,.
O=c1c2c3c(sc2nc(NCCO)n1Cc1ccco1)CCCCC3,-13%,1%,74%
N#Cc1c(N2CCCCC2)nc(N2CCCCC2)c2c1CCN(Cc1ccccc1)C2,-7%,-22%,-4%
CC(C)(C)c1ccc(C(=O)Nn2c(CCC(=O)O)ccc2-c2cccs2)cc1,4%,50µM*,-28%
O=C1C=CC(=O)N1,?,0.89µM*,-17%
O=C(NCC(=O)N(Cc1cccs1)C(C(=O)NC1CCCCC1)c1ccncc1)c1ccco1 (configuration not stated),?,45µM*,-32%
O=C(N/N=C/c1ccoc1)c1ccccc1Br,-6%,-18%,-26%
CCOc1ccc(CCNC(=O)c2cc3sc(CC)cc3n2C)cc1OCC,19%,9%,.
Cc1ccc(-n2c(SCC(=O)N/N=C/c3c(C)nn(-c4ccccc4)c3C)nc3ccccc3c2=O)cc1,?,-4%,-21%
CC(=O)c1ccc(NC(=O)C(Cc2ccccc2)NS(=O)(=O)c2ccc3c(c2)CCC(=O)N3)cc1 (configuration not stated),17%,7%,.
Cc1ccc(Cn2c(=O)n(CCCCC(=O)NCCc3ccc(Cl)cc3)c(=O)c3ccccc32)cc1,16%,1%,.
O=C(/C=C/c1ccco1)N1CCN(c2ncccn2)CC1,4%,20µM*,-12%
Cc1ccc(Cl)cc1N1CCN(CCCNc2ncnc3onc(-c4ccc(F)cc4)c23)CC1,0%,-1%,.
CCN(c1ccc(OC)cc1)c1ncnc2nc[nH]c12,?,-9%,-2%
O=C1NC(=S)N(C2CC2)C(=O)/C1=C/c1ccc2c(c1)CCN2CCCCl,-15%,?,-44%
NS(=O)(=O)c1ccc(N=Nc2c(O)c(C(=O)O)cc3ccccc23)cc1,-10%,?,22µM*
Cc1ccc(NC(=O)CSc2nc3ccccc3n2CC(=O)N2CCC(C)CC2)cc1C,2%,-8%,.
CCOc1ccccc1N1CC(c2nc3ccccc3n2CCOc2ccccc2OC)CC1=O (configuration not stated),-3%,?,.
SMILES,AmpC inh detg,Sm TGR block,AmpC inh no detg
CN1CCc2nc(SCc3ccc(C(C)(C)C)cc3)c(C#N)cc2C1,-20%,1%,149%
O=C(O)c1ccc(Cn2cc(/C=C\[N+](=O)[O-])c3ccccc32)o1,-9%,3.2µM*,-25%
NC(=O)C1(N2CCCCC2)CCN(C2CC(=O)N(Cc3cccs3)C2=O)CC1 (configuration not stated),?,50µM*,-6%
Cc1csc(SCC(=O)Nc2cccc3nsnc23)n1,-1%,?,0.22µM*
Cc1cc(C)cc(NC(=O)C(CC(C)C)NC(=O)C2CCCCC2)c1 (configuration not stated),3%,8%,.
COC(=O)c1cc2sccc2n1Cc1nc(-c2ccc(C)cc2)oc1C,2%,-11%,.
COc1cc(/C=N/n2c(-c3ccccc3)n[nH]c2=S)cc(OC)c1O,-7%,32µM*,-34%
O=C(O)c1cccc(Cn2c(Cl)c(/C=N/Nc3ccccc3)sc2=O)c1,-11%,3.5µM*,-26%
CCOC(=O)N1CCN(C2CC(=O)N(c3ccccc3)C2=O)CC1 (configuration not stated),-16%,0%,-7%
CC(=O)N1c2ccc(S(=O)(=O)NCCC(=O)Nc3ccc(Br)c(C)c3)cc2CC1C (configuration not stated),3%,8%,.
COc1ccc(C(C)=O)cc1CSc1nnc(Nc2ccc(C)cc2)s1,-7%,-7%,-14%
O=C(Nc1cccc(C(=O)O)c1)/C(=C\c1ccco1)NC(=O)c1ccccc1,-8%,?,-18%
CCC(Sc1nc2ccsc2c(=O)n1Cc1ccc(C(=O)O)cc1)C(=O)Nc1ccc(C)c(Cl)c1 (configuration not stated),-1%,-6%,8.9µM*
Cc1ccccc1NN1C(=O)C=CC1=O,1%,1%,0.14µM*
